TDP1 inh = qHTS Assay for Inhibitors of Tyrosyl-DNA Phosphodiesterase (TDP1); Tyrosyl-DNA phosphodiesterase 1 (Homo sapiens), Q9NUW8; recombinant TDP1, AlphaScreen DNA substrate cleavage; Potency, µM (doses to about 130 µM), usual class: inhibitors; 0.28% of 350,000 active; AID 485290, 2010; note: nearly all actives have a fitted effect of over 40% in size
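E. coli-derived human Tdp1, 1 nM final. Cpd preinc 15 min RT; substrate 15 nM final, 5 min RT; AS bead mix 10 ug/ml final, 10 min RT. Signal loss = tyrosine-FITC cleavage. No-enzyme wells = max signal.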
PLK1 PBD inh = qHTS for Inhibitors of PLK1-PDB (polo-like kinase 1 - polo-box domain): Primary Screen; Plk1 PBD binding of FITC phosphopeptide, fluorescence polarization; AID 720504, 2013; Potency, µM, usual class: inhibitors; 2.8% of 360,000 active; note: series mostly up to about 57 µM; nearly all actives have a fitted effect of over 65% in size
KAT2A inh = qHTS Assay for Inhibitors of GCN5L2 | AID 504327, 2011 | GCN5L2 HAT assay, ThioGlo1 CoA-SH fluorescence | Histone acetyltransferase KAT2A (Homo sapiens), Q92830 | 0.21% of 390,000 active | Potency, µM (top dose mostly 58.9 µM), usual class: inhibitors
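Titration-based screen in which CoA formation is detected via maleimide probe ThioGlo1 (50uM) turning fluorescent on thiol reaction; substrates H3(1-25) 75uM and acetyl-CoA 70uM, GCN5L2 20nM, 20 min incubation at room temperature.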
VDR inh = Inhibitors of the vitamin D receptor (VDR): qHTS; Vitamin D3 receptor (Homo sapiens), P11473; 0.93% of 400,000 active; Potency, µM, actives largely listed as inhibitors; VDR-SRC2-3 peptide fluorescence polarization, 2 h
Target sequence (P11473 whole entry, looked up): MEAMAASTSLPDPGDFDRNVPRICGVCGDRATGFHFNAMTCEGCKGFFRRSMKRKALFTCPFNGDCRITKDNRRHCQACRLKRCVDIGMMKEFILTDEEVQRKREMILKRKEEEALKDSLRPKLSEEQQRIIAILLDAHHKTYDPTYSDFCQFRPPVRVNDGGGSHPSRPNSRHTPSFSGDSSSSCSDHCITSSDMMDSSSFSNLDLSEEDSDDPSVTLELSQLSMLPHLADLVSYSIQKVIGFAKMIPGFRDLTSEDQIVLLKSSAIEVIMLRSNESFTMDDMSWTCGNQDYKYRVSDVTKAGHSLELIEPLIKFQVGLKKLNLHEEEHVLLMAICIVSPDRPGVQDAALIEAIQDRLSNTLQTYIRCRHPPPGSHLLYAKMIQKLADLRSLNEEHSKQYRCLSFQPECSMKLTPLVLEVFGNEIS
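VDR–SRC2-3 interaction, FP format. Cmpds 23 nl via pintool, brief spin, 2 h ambient incubation.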
TDP1 cell noCPT = qHTS for Inhibitors of human tyrosyl-DNA phosphodiesterase 1 (TDP1): qHTS in cells in absence of CPT | AID 686978, 2013 | 15% of 420,000 active | DT40 Tdp1-/- hTDP1 cells, no CPT, ATP luminescence, 48 h | Potency, µM (series often up to 46.2 µM), hits mostly inhibitors; note: nearly all actives have a fitted effect of over 55% in size
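Readout: luminescence from CellTiter-Glo after 30 min in the dark at RT. Cells: DT40 Tdp1-/- with stable hTDP1, 400/well. Exposure: compounds alone, ≥48 hr, 37 °C.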
DT40 TDP1 CPT = qHTS for Inhibitors of human tyrosyl-DNA phosphodiesterase 1 (TDP1): qHTS in cells in presence of CPT; chicken DT40 Tdp1-/-;hTDP1 cells + 20 nM CPT, ATP luminescence, 48 h; Potency, µM (top dose mostly 46.2 µM), actives largely listed as inhibitors; AID 686979, 2013; 12% of 420,000 active; note: nearly all actives have a fitted effect of over 55% in size
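Chicken DT40 Tdp1-/- cells stably complemented with human TDP1 were seeded at 400 cells/well in medium containing 20 nM camptothecin, exposed to pin-transferred compounds, and grown at 37 °C for at least 48 hr. Viability was read as ATP luminescence.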
Each line names hits and unclear results; the compound was inactive in the other large screens. This is a sample that favours compounds with a hit; in the whole collection about 18% have one here. Calls come from the whole dose curve; as a rule, active = well fitted curve in the direction sought with a large enough effect; inconclusive = small, poorly fitted or top-dose-only effect, or another doubt; inactive = no such curve, though single readings can be large; an effect the other way counts as inactive or inconclusive.

O=C(NCC(=O)N1CCN(S(=O)(=O)c2ccccc2)CC1)c1ccc(Br)o1	none (no result: TDP1 inh)
Cn1cnc(S(=O)(=O)N2CCCC(C(=O)NCc3ccc(F)cc3)C2)c1 (configuration not stated)	none (no result: PLK1 PBD inh)
CCCCCCCCCCCCCC(=O)Nc1ccc(/C=C/c2ccnc3ccccc23)cc1	TDP1 cell noCPT 18µM, DT40 TDP1 CPT 11µM (no result: TDP1 inh, PLK1 PBD inh, KAT2A inh, VDR inh)
O=c1cc2ncc(-c3[nH]ncc3[N+](=O)[O-])cn2[nH]1	none
CCOc1ccc(CCNC(=O)NCc2noc3ccc(C)cc23)cc1	TDP1 cell noCPT inconclusive (no result: PLK1 PBD inh)
COc1cc(CC(CC(=O)c2ccc3c(c2)OCO3)C(=O)O)cc(OC)c1OC (configuration not stated)	none (no result: TDP1 inh, KAT2A inh)
Cc1ccc(N(C)S(=O)(=O)c2cccc(C(=O)OCC(=O)N(C)Cc3ccccc3)c2)cc1	TDP1 cell noCPT inconclusive, DT40 TDP1 CPT inconclusive (no result: TDP1 inh, KAT2A inh, VDR inh)
COC(=O)[C@@]1(Cc2ccc(F)cc2)[C@H]2c3cc(C(=O)N4CCCC4)n(Cc4ccc(Cl)c(C(F)(F)F)c4)c3C[C@H]2CN1C(=O)c1ccccc1	TDP1 cell noCPT 20.6µM, DT40 TDP1 CPT 20.6µM (no result: KAT2A inh, VDR inh)
c1ccc(C2Oc3ccccc3C3CC(c4cccs4)=NN32)cc1 (configuration not stated)	TDP1 cell noCPT 16µM, DT40 TDP1 CPT inconclusive
COc1ccc(CCNC(=O)c2ccc([N+](=O)[O-])cc2)cc1	KAT2A inh inconclusive, TDP1 cell noCPT inconclusive, DT40 TDP1 CPT 23µM
CC(=O)c1cc(F)c(N2CCCC2)cc1C	TDP1 cell noCPT 21µM, DT40 TDP1 CPT 21µM
COC(=O)/C=C/c1cccc(N(Cc2ccc(-c3ccc(N(C)C)cc3)cc2)C(=O)C2CCCCC2)c1	none (no result: PLK1 PBD inh, TDP1 cell noCPT, DT40 TDP1 CPT)
CCOC(=O)c1c(NC(NC(=O)C(C)C)C(Cl)(Cl)Cl)sc2c1CCC2 (configuration not stated)	TDP1 cell noCPT 16µM, DT40 TDP1 CPT 15µM
N=C(N)SCCc1cccc(CCSC(=N)N)c1	TDP1 cell noCPT 16µM, DT40 TDP1 CPT 16µM (no result: KAT2A inh)
COCCNC(=O)/C(C#N)=C/c1ccc(OC(=O)c2cccs2)c(OC)c1	VDR inh 70.8µM, TDP1 cell noCPT inconclusive, DT40 TDP1 CPT inconclusive
CCCN(CCC)C(=O)c1cc2c(=O)n3cccc(C)c3nc2n1C	TDP1 cell noCPT 23.1µM, DT40 TDP1 CPT 16.4µM (no result: PLK1 PBD inh)
CCC(C)(C(=O)NC1CCCC1)N(Cc1ccco1)C(=O)c1ccc2c(c1)OCO2 (configuration not stated)	TDP1 cell noCPT 7.3µM, DT40 TDP1 CPT 9.2µM
O=C(CN1CCN(S(=O)(=O)c2ccc(F)c(Cl)c2)CC1)N1CCc2ccccc21	TDP1 cell noCPT inconclusive, DT40 TDP1 CPT inconclusive
CCOC(=O)c1c(C)n(-c2ccccc2)c2ccc(OC(=O)c3cccc(OC)c3OC)cc12	none (no result: PLK1 PBD inh)
CCN1CCN(S(=O)(=O)c2cccc(S(=O)(=O)N3CCOCC3)c2)CC1	none
Cc1cccc(CN2CCCC(C(=O)c3ccc4c5c(cccc35)CC4)C2)n1 (configuration not stated)	TDP1 cell noCPT 13µM, DT40 TDP1 CPT 16µM
CCOC(=O)N1CCN(C/C(C)=C/c2ccccc2)CC1	none
CCOc1ccccc1Nc1nc(-c2sc(NC(=O)c3ccco3)nc2C)cs1	TDP1 cell noCPT 15µM, DT40 TDP1 CPT 15µM
Cc1ccc(S(=O)(=O)N(C)C[C@@H]2Oc3ccc(NC(=O)Nc4cccc5ccccc45)cc3C(=O)N([C@H](C)CO)C[C@H]2C)cc1	TDP1 cell noCPT 23.1µM, DT40 TDP1 CPT inconclusive
COc1ccc(CNC(=O)CN(Cc2ccc(F)cc2)C(=O)c2csnn2)cc1	none
